# Shn3 3UTR inh: inhibitors of Schnurri-3 3'UTR reporter in osteoblasts | Clone20 osteoblast Shn3 3'UTR firefly luciferase, 24 h | inhibition, % at 12.5 µM | 0.52% of 360,000 active | AID 588674;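 active = mean inhibition of at least 75% with every replicate also reaching 75%; inconclusive = mean inhibition at least 75% but some replicate below; inactive = mean inhibition below 75%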;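 note: 0% = median of neutral control wells and 100% = pilot-screen positive control compound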
# PAX8 inh HTS: inhibitors of PAX8 transcriptional activity in RMG-I cells | inhibition, % at 12.6 µM | RMG-I TPO-luciferase reporter, SteadyGlo, 24 h | 1.2% of 360,000 active;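 active = mean replicate inhibition at least 60% with every replicate also reaching 60%; inconclusive = only one of the two criteria is met; inactive = mean below 60% and not all replicates reaching 60%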;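 note: luciferase light reporting Pax8 driven TPO promoter activity; plate controls were median of neutral control wells for no effect and mitoxantrone controls for full effect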
# Peg3 promoter: inhibitors of Peg3 promoter; HeLa PEG-Prom luciferase reporter, luminescence, overnight; inhibition, % at 20 µM; 1.7% of 360,000 active; AID 588405;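 active = inhibition of at least 50% at 20 µM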
# TRPM1 prom inh: reduces MITF-dependent TRPM1 promoter luciferase signal; 0.83% of 330,000 active; SK-MEL-5 TRPM1 promoter luciferase, 24 h; inhibition, % at 12.5 µM;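 active = mean inhibition across replicates of 60% or more, whatever share of single replicates reaches that level; inconclusive = some that reach 60%, reason not given; inactive = mean inhibition across replicates below 60%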
# HIF-2a block: HIF-2a inhibition | inhibition, % at 18.8 µM | 0.72% of 360,000 active | 786-0 RCC cells HIF-2a reporter, luciferase luminescence, overnight;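 active = inhibition of the luminescence signal of 40% or more relative to plate controls, in a single-dose primary screen at 18.75 µM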
# LMP1 NFkB inh: inhibitors of Epstein-Barr LMP1-induced NF-kappaB reporter | LMP1-induced NF-kappaB luciferase reporter cells, luminescence | inhibition, % at 12.5 µM | 0.69% of 350,000 active; in the data active = inhibition above about 41%; inconclusive = no clear call, values can overlap the other calls;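 note: 0% = neutral control wells and 100% = reference inhibitor control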
# The depositor's hits bear a star; ? = inconclusive; . = not tested or not shown. Sampled rows, rich in hits. Any-hit rate of the full collection: about 2.8%.
SMILES,Shn3 3UTR inh,PAX8 inh HTS,Peg3 promoter,TRPM1 prom inh,HIF-2a block,LMP1 NFkB inh
CCN1CCN(Cc2ccc(NC(=O)c3ccc(C)c(NC(=O)c4cccc(-c5cn[nH]c(=O)c5)c4)c3)cc2C(F)(F)F)CC1,7,.,4,19,24,61*
CCCC[C@@H](CNC)NC[C@H](NCCCCC1CCCCC1)C(C)C,-2,28,104*,78*,-2,-7
CCCCCOC(=O)c1c(N)n(CCOC)c2nc3ccccc3nc12,-14,.,19,61*,-15,15
Cc1cc(N/N=C/c2ccc(O)cc2)nc(NS(=O)(=O)c2ccccc2)n1,-15,-3,10,-6,54*,3
O=[N+]([O-])c1cccc2c(N3CCCC3)ccnc12,62,21,-27,81*,-16,-38
COc1ccc(CNCC(O)COc2ccc(C(C)(C)c3ccccc3)cc2)cc1 (centres undefined),18,-1,74*,-12,10,6
CCCC#Cc1ccc([C@@H]2[C@H](CO)N3CCCCN(CC4CCOCC4)C[C@@H]23)cc1,.,8,.,.,.,.
COc1ccc(-c2cc(=O)oc3c(C)c(OC(C)C(C)=O)ccc23)cc1 (centres undefined),19,-1,52*,-6,26,10
N=C(N)SCP(=O)(c1ccccc1)c1ccccc1,-4,8,0,11,6,54*
O=S(=O)(c1cnc(Cl)c(Cl)c1)N1CCCc2ccccc21,-35,-9,52*,-5,22,-4
C[C@@H]1CN([C@@H](C)CO)C(=O)c2cc(NS(=O)(=O)c3ccc(Cl)cc3)ccc2O[C@@H]1CN(C)C(=O)Nc1ccc(F)cc1,.,-1,.,.,.,.
COc1ccc(CN(C)C[C@H]2OCCCC[C@H](C)Oc3ccc(NC(=O)Nc4ccc(C(F)(F)F)cc4)cc3C(=O)N([C@@H](C)CO)C[C@H]2C)cc1,.,106*,.,.,.,.
COc1ccc(N(C(=O)Cc2cccs2)C(C(=O)NC2CCCC2)c2ccncc2)cc1OC (centres undefined),-4,-24,2,-4,18,-2
COc1cccc(NC(=O)N[C@H]2C=C[C@@H](CC(=O)N3CCCCC3)O[C@@H]2CO)c1,.,-3,.,.,.,.
O=C(c1cc(-c2ccncc2)nc2ccc(Br)cc12)N1CCN(c2ccccn2)CC1,12,.,29,-16,-4,-1
Cc1cc(C)c2nc(N3CCC(C(=O)NCCCN4CCCCC4)CC3)sc2c1,-4,17,70*,69*,4,8
C[C@H]1CCCCO[C@@H](CN(C)Cc2ccncc2)[C@@H](C)CN([C@@H](C)CO)C(=O)c2cc(NC(=O)Nc3ccc(C(F)(F)F)cc3)ccc2O1,.,81*,.,.,.,.
CC(Nc1nc(-c2ccccc2)nc2ccccc12)c1ccccc1 (centres undefined),4,2,11,-2,-16,-113
Cc1cc(N/N=C/c2ccc(O)cc2O)nc(N2CCOCC2)n1,0,-18,-51,-23,-48,-13
C[C@H]1CN([C@@H](C)CO)C(=O)c2ccccc2-c2ccccc2CO[C@H]1CN(C)S(=O)(=O)c1ccc(C(F)(F)F)cc1,.,102*,.,.,.,.
CC(NC(=O)C12CC3CC(C1)CC(n1cncn1)(C3)C2)C12CC3CC(CC(C3)C1)C2 (centres undefined),-7,.,13,4,14,10
CN1C(=O)c2cc(NC(=O)c3ccccc3Cl)ccc2OC[C@H]2O[C@@H](CC(=O)O)CC[C@@H]21,.,-5,.,.,.,.
COc1cccc(C(=O)/C=C/c2ccc(N3CCCCC3)c([N+](=O)[O-])c2)c1,2,-16,66*,11,-48,1
C[C@H]1CN([C@@H](C)CO)S(=O)(=O)c2ccc(C#Cc3ccccc3F)cc2O[C@H]1CN(C)C(=O)c1ccc2c(c1)OCO2,.,90*,.,.,.,.
COC(=O)c1[nH]c2c(c1C)C(=O)CC(c1cccc(OC)c1)C2 (centres undefined),2,82*,10,19,25,1
SMILES,Shn3 3UTR inh,PAX8 inh HTS,Peg3 promoter,TRPM1 prom inh,HIF-2a block,LMP1 NFkB inh
N#C[C@@H]1[C@H](c2ccc(C#CC3CCCCC3)cc2)[C@H](CO)N1S(=O)(=O)c1ccccc1,.,84*,.,.,.,.
CCNC(=O)C[C@H]1CC[C@H](NS(=O)(=O)c2ccc(C)cc2)[C@H](CO)O1,.,-12,.,.,.,.
CO[C@@H]1CN(C)C(=O)c2cc(NC(=O)c3nc4ccccc4s3)ccc2OC[C@@H](C)N(Cc2cccnc2)C[C@H]1C,.,26,.,.,.,.
Cc1ccc(S(=O)(=O)Nc2ccc3c(c2)CC(=O)N([C@H](C)CO)C[C@H](C)[C@H](CN(C)C(=O)NC(C)C)O3)cc1,.,-10,.,.,.,.
CCCCCCCCCCOC(=O)Cn1c(COc2cccc(C)c2)[n+](C)c2ccccc21,59,36,46,47,-25,-4
CCCn1c(=N)n(CC(=O)c2ccc([N+](=O)[O-])cc2)c2ccccc21,16,-20,60*,27,-65,4
COC(=O)c1ccc([C@H]2C=C(C(=O)O)O[C@@H](OCCCCO)C2)cc1,.,-13,.,.,.,.
COc1ccccc1S(=O)(=O)N1CC[C@@H]2[C@H](CO)Nc3ccc(-c4ccc(C#N)cc4)cc3[C@@H]21,.,17,.,.,.,.
O=C(NC[C@H]1N[C@H](CO)[C@@H]1c1ccc(C2=CCCCC2)cc1)c1ccc(F)cc1,.,10,.,.,.,.
CN(C(=O)CSc1nc2ccccc2n1C)C1CCS(=O)(=O)C1 (centres undefined),-11,-1,68*,-6,-4,-4
CCCCN(CCCC)c1nc(-c2ccncc2)nc2ccccc12,30,-27,52*,-2,29,-10
COc1cccc(S(=O)(=O)N2CCCCN3[C@@H](CO)[C@@H](c4ccc(C#CCC(C)C)cc4)[C@@H]3C2)c1,.,86*,.,.,.,.
COc1ccc(-c2ccc3c(c2)S(=O)(=O)c2cccc(C(=O)NCc4ccccc4Cl)c2C3=O)cc1OC,-3,-15,5,0,-32,-55
C[C@@H]1CN([C@H](C)CO)S(=O)(=O)c2ccc(C3=CCCC3)cc2O[C@H]1CN(C)CC1CCOCC1,.,4,.,.,.,.
CC(OC(=O)c1ccc([N+](=O)[O-])s1)C(=O)NC1CCCCC1C (centres undefined),-9,14,4,78*,-4,10
CC(C)Cc1ccc(C(C)CC2=CCC(CN(C)C)C2=O)cc1 (centres undefined),2,49,101*,42,-9,-10
COc1ccc(C(=O)NCCNc2nc3cc(C)cc(C)c3cc2C#N)cc1,.,-20,.,.,-12,.
CC(=NNC(=S)Nc1ccccc1Cl)c1ccccn1,90*,71*,-37,47,-200,57*
O=C(N/N=C/c1cc(Cl)cc(Cl)c1O)c1ccncc1,42,-1,43,64*,21,-4
Cc1ccccc1S(=O)(=O)N[C@@H]1CC[C@H](CCNS(=O)(=O)c2cccc(F)c2)O[C@H]1CO,.,-4,.,.,.,.
OC(CNCCc1ccc(C(F)(F)F)cc1)COc1ccc2ccccc2c1 (centres undefined),37,12,101*,14,15,4
C/C=C/c1cnc2c(c1)C(=O)N([C@H](C)CO)C[C@@H](C)[C@H](CN(C)C(=O)c1cnccn1)O2,.,11,.,.,.,.
Clc1ccccc1CN(Cc1ccccc1)c1ncnc2nc[nH]c12,6,.,35,4,23,9
O=C(N/N=C/c1cc(Br)cc(Br)c1O)c1cccc(S(=O)(=O)N2CCOCC2)c1,7,6,55*,27,10,27

# Screening results as filed in PubChem.
